PINK1 expr mod: A Quantitative High throughput Screen to Identify Chemical Modulators of PINK1 Expression | AID 624263, 2012 | PINK1 immunofluorescence, high-content cytometry, 24 h | actives 0.2% (n = 410,000) | Potency, µM (doses to about 76.6 µM), without a hit: at the highest dose activation (PINK1 increase), usual class: activators; active means well fitted activation curve with a large enough effect; inconclusive means small, poorly fitted or top-dose-only effect; cell line not stated here; further: % of control where 0% means no effect; nearly all actives have a fitted effect of over 65% in size
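Cells are seeded, rested 12 hours, then given compound at five concentrations or DMSO for 24 hours. After fixation, blocking and antibody staining, PINK1 amount and mitochondrial localization are scored; CCCP serves as control.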
ALOX12 inh: Primary qHTS assay for inhibitors of human arachidonate 12S-lipoxygenase (ALOX12): Round 2; Polyunsaturated fatty acid lipoxygenase ALOX12 (Homo sapiens), P18054; purified 12hLO, xylenol orange hydroperoxide absorbance; Potency, µM (doses to about 108 µM), inactives show at the top dose activity change, negative = inhibition, most hits filed as inhibitors; actives 1.1% (n = 580,000); AID 1671190, 2021; further: on the % scale 0 is the no-effect control and ±100 the full control effect
Target sequence (P18054 whole entry, looked up): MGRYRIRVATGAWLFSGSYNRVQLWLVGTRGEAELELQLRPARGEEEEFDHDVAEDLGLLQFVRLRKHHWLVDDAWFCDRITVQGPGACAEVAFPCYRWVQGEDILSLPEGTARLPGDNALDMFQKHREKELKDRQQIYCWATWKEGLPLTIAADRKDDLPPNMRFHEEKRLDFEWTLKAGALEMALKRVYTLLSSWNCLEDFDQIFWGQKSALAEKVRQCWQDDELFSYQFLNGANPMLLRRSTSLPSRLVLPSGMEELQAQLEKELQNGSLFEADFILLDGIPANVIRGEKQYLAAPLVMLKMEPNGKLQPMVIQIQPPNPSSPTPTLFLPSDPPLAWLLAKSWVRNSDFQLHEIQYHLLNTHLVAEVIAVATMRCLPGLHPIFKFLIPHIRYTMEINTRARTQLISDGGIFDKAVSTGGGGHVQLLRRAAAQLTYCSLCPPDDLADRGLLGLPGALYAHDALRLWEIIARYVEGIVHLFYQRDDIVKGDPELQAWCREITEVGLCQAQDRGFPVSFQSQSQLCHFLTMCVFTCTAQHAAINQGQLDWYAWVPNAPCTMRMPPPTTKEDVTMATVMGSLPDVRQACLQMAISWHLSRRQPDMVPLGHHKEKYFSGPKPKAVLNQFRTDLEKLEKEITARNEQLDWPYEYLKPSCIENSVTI
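Hydroperoxide product was detected by ferrous iron/xylenol orange as the 573 to 405 nm absorbance ratio. Arachidonic acid at 40 uM (final) was turned over for 30 min at room temperature by 150 nM human 12hLO, pH 7.0 Hepes buffer, after 15 min compound preincubation.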
MCF10A rereplic: A quantitative high throughput screen for small molecules that induce DNA re-replication in MCF 10a normal breast cells; AID 624296, 2012; Potency, µM (titrated, usually from 46.1 µM), for inactives: top-dose activity, positive = re-replication, usual class: activators; MCF 10A DNA re-replication, Hoechst nuclear intensity, 48 h; actives 2.9% (n = 350,000); further: % of control where 0% means no effect; nearly all actives have a fitted effect of over 50% in size
SW480 rereplic: A quantitative high throughput screen for small molecules that induce DNA re-replication in SW480 colon adenocarcinoma cells | SW480 DNA re-replication, Hoechst DNA content imaging, 48 h | Potency, µM (highest dose often 46.1 µM), without a hit: top-dose re-replication activation, hits mostly activators | actives 1.8% (n = 340,000) | AID 624297, 2012; further: % of control where 0% means no effect; nearly all actives have a fitted effect of over 55% in size
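DNA re-replication was detected as more nuclei of elevated Hoechst intensity after 48 hr exposure to compound (23 nL pinned per well of 250 cells).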
KB-V1 cytotox: qHTS assay for MDR1-selective chemotherapeutics: Primary screen using the drug-selected MDR subline cells KB-V1; Potency, µM (doses to about 46.1 µM), most hits filed as cytotoxic; KB-V1 MDR cells viability, CellTiter-Glo, 72 h; actives 3.4% (n = 400,000); further: on the % scale 0 is the no-effect control and ±100 the full control effect; nearly all actives have a fitted effect of over 60% in size
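qHTS viability screen in drug-selected KB-V1 MDR cells: 72 h compound treatment at 37 degrees C, ATP luminescence end point.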
KB-3-1 cytotox: qHTS assay for MDR1-selective chemotherapeutics: Primary screen using the parental adenocarcinoma cell KB-3-1 | AID 1347075, 2019 | actives 1.4% (n = 400,000) | Potency, µM (highest dose often 46.1 µM), usual class: cytotoxic | KB-3-1 viability, CellTiter-Glo ATP luminescence, 72 h; further: on the % scale 0 is the no-effect control and ±100 the full control effect; nearly all actives have a fitted effect of over 60% in size
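Viability of parental KB-3-1 cells, measured by CellTiter-Glo luminescence, followed a 72 h incubation at 37 °C with pinned compounds in phenol-red-free DMEM containing 10% FBS.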
* hit, by the source's call; i = inactive; ? = inconclusive; . = no result given; ! = repeats disagree; [ ] = remark or other dose. Sampled rows, rich in hits. Any-hit rate of the full collection: about 5.8%. Unless noted, the call rests on the fitted dose curve; in most records, active means well fitted curve in the direction sought with a large enough effect; inconclusive means small, poorly fitted or top-dose-only effect, or another doubt; inactive means no such curve, though single readings can be large; an effect the other way counts as inactive or inconclusive. Potency means the concentration at half of the fitted maximal effect.

SMILES	PINK1 expr mod	ALOX12 inh	MCF10A rereplic	SW480 rereplic	KB-V1 cytotox	KB-3-1 cytotox
O=C(NC(=S)Nc1ccc(N2CCOCC2)cc1)c1ccc2c(c1)OCCO2	7%	?	14%	?	?	i
CCCN1C=NS(=O)(=O)c2cc(C(=O)NC(C)c3ccccc3)ccc21 (configuration not stated)	.	-3%	.	.	.	.
COc1cccc(C(=O)c2sc(NC(C)C)nc2N)c1	-1%	-21%	5.8µM*	?	?	16µM*
CCCC1S/C(=N/N=C/c2ccc(OC)cc2)N(Cc2ccc(OC)cc2)C1=O (configuration not stated)	-2%	-38%	11%	-1%	16µM*	i
Cn1nc(CC(=O)Nc2cccc(OC(=O)c3ccc(C(C)(C)C)cc3)c2)c2ccccc2c1=O	.	-6%	.	.	.	.
Cc1cscc(C)c1=S	0%	18µM*	.	.	i	i
CCc1ccc2c(CN3CCc4cc(S(N)(=O)=O)ccc43)cc(=O)oc2c1	.	14µM*	.	.	.	.
O=C1NC(=O)/C(=C\c2ccc(N3CCOCC3)o2)N1	6%	20µM*	0%	2%	i	i
COc1cc2ccc(=O)oc2c(O[C@@H]2O[C@H](CO)[C@@H](O)[C@H](O)[C@H]2O)c1O	0%	3%	16µM*	8.2µM*!	i	i
CC1CCCCN1CCNC(=O)c1nn(C)c2c1COc1ccccc1-2 (configuration not stated)	.	-3%	.	.	.	.
COc1cc(/C=N/OCC(=O)NC23CC4CC(CC(C4)C2)C3)ccc1OCc1ccccc1	-1%	12%	21µM*	?	?	?
CS(=O)(=O)N(CC(=O)N1CCN(Cc2ccc3c(c2)OCO3)CC1)C1CCCCC1	1%	53%	-5%	-6%	21µM*	i
COc1ccc(OS(=O)(=O)CCc2ccccc2)cc1	.	0%	.	.	.	.
COc1cc(NC(=O)c2ccc([N+](=O)[O-])o2)ccc1NC(=O)c1cccs1	1%	5%	?	6.5µM*	i	?
CCCCn1cnc2c1c(=O)n(CC(O)COc1ccccc1)c(=O)n2CCC (configuration not stated)	.	-2%	.	.	.	.
CN(CCC(=O)NC(=O)NCc1ccccc1)Cc1ccccc1	.	5%	.	.	.	.
C[C@@H]1CN([C@H](C)CO)C(=O)c2cc(NC(=O)Cc3ccccc3)ccc2O[C@H]1CN(C)Cc1ccc(Oc2ccccc2)cc1	1%	?	16µM*	?	?	?
CN1C(=O)C2(Oc3ccccc3C3CC(c4ccccc4)=NN32)c2ccccc21 (configuration not stated)	0%	.	20%	?	18µM*	i
Cc1cccc(-n2c(SCC(=O)NCc3ccco3)nnc2-c2ccco2)c1	-1%[38.3 µM]	-28%	-4%	-1%	?	i
Cc1nc(N2CCOCC2)c2oc3ccccc3c2n1	4%	0%	?	6%	15µM*	i
O=C(Nc1ccncc1)c1ccc(Cl)c(S(=O)(=O)N2CCc3ccccc32)c1	4%	1%	?	-340%	?	?
CCS(=O)(=O)N1Cc2cc(C(=O)NCC3CC3)nc(-c3cccc(-c4cccnc4)c3)c2[C@@H]1CCO	7%	18%	.	.	i	?
COc1cccc(-c2noc(-c3ccc(Br)cc3)n2)c1	.	-4%	.	.	.	.
CCN(C(=O)CSc1nc(C)nc2sc(C)c(C)c12)C1CCS(=O)(=O)C1 (configuration not stated)	1%	4%	-3%	-21%	i	i
CCC(C)(C)NCc1ccco1	.	21%	.	.	.	.
SMILES	PINK1 expr mod	ALOX12 inh	MCF10A rereplic	SW480 rereplic	KB-V1 cytotox	KB-3-1 cytotox
N/C(=N\OC(=O)COc1ccc(Cl)cc1Cl)c1cccnc1	14%	-14%	14%	13µM*	?	i
COCc1ccc(-c2c(-c3ccc(OC)cc3)oc(=O)c3cc(OC)c(OC)cc23)cc1	0%	-9%	2.6µM*	16%	i	i
Cc1cc(/C=C2\C(=N)N3N=C(CC(=O)N4CCOCC4)SC3=NC2=O)c(C)n1Cc1ccccc1	-1%	398%	18µM*	-7%	i	i
CCN(CC)c1ccc(/C=N/NC(=O)OC)c(O)c1	9%	64%	-1%	8%	?	i
Cn1c(-c2sccc2OCc2ccc(Cl)cc2Cl)n[nH]c1=S	2%	28µM*	?	18%	?	?
COc1cccc(CN2CCCC(O)(CN3CCCCC3)C2=O)c1 (configuration not stated)	.	7%	.	.	.	.
CCC(C)N(CC(=O)Nc1cccc(C)c1C)C(=O)CN1CCCC(C(F)(F)F)C1 (configuration not stated)	.	5%	.	.	.	.
CC(=O)Nc1ccc(NC(=O)c2c[nH]c3ccc(F)cc3c2=O)cc1	.	-4%	.	.	.	.
FC(F)(F)c1cc(Oc2ccc(Cl)cc2)nc(-c2ccccn2)n1	-23%[38.3 µM]	-2%	0%	2%	?	i
N#CCCn1cc(/C=C2\NC(=S)N(c3ccccc3)C2=O)c(-c2ccc(-c3ccccc3)cc2)n1	5%	-23%	5.8µM*	?	i	?
COc1cc(OC)cc(C(=O)/C(=C/c2cccnc2)c2nc3ccccc3o2)c1	.	-7%	.	.	.	.
N=c1c(C(=O)NC2CCCCC2)cc2c(=O)n3ccccc3nc2n1Cc1cccnc1	0%	?	?	15µM*	i	i
CC(C)(CNC(=O)CCCNC(=O)C1CC1)c1ccccc1	.	-25%	.	.	.	.
CCN(C(=O)C1CCCC1)C1CC1	.	-13%	.	.	.	.
Cn1c(=O)n(C)c2cc(NC(=O)COc3ccccc3)ccc21	0%	4%	2%	-12%	i	i
Cc1ccc(OC(C)C(=O)Nc2ccc3c(c2)n(C)c(=O)n3C)c(C)c1 (configuration not stated)	2%	45µM*	?	0%	i	i
O=C1c2cnc3nc(SCc4cccc(Cl)c4)nn3c2CC2c3ccccc3CCN12 (configuration not stated)	6%	-5%	2.1µM*	2.6µM*	i	i
Cc1cccc(NC(=O)CN2CCN(C(=O)CC(C)NC(=O)c3ccccc3)CC2)c1C (configuration not stated)	.	34%	.	.	.	.
COc1cccc(CN2Cc3c(CN(C)Cc4ccccc4)nnn3CCC2=O)c1	.	29%[176 µM]	.	.	.	.
